# Measurements taken from PubChem BioAssay AID938 (National Center for Advancing Translational Sciences (NCATS), 2007).
# Where “and” joins values, the source holds several entries; their conditions need not be identical. Equal values may be shown once. The campaign covered roughly 73,000 compounds. About 1,800 (2.5%) were called active. Not shown: some 13% with an inconclusive outcome. Calls come from the whole dose curve; as a rule, active = well fitted activation curve with a large enough effect; inconclusive = small, poorly fitted or top-dose-only effect; inactive = no such curve, though single readings can be large or run the other way. This excerpt belongs to a sample that is enriched for actives. Where a structure was tested more than once in an assay, its records may differ in their call.
# Test: qHTS Assay for Agonists of the Thyroid Stimulating Hormone Receptor: Activators of Intracellular cAMP Concentrations in Parental HEK 293; note: nearly all actives have a fitted effect of over 55% in size; for activation: % of control where 0% means no effect
# Conditions: parental HEK293 CNG cAMP sensor, membrane potential fluorescence; series mostly up to 57.1 µM; activation: at the top concentration
# Procedure, shortened: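 Parental HEK 293 cells stably expressing a cAMP-gated CNG channel were loaded with membrane potential dye containing 100 uM RO 20-1724 for 60 min. Compound added for 30 min; depolarization read as fluorescence intensity at 590 nm.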
# Potency is the fitted concentration of half-maximal effect.
SMILES,activation,Potency
CCC(C)(C)N=C(NC#N)Nc1cccnc1,0.273% (inactive),
COc1ccc(-c2nc3cnc(N(C)C)nc3n(Cc3cccs3)c2=O)cc1,2.64% (inactive),
Cc1cc(C)cc(OCc2nnc(SCC(=O)Nc3ccccc3)o2)c1,6.95% (inactive),
O=C(Cn1nnc(-c2ccccc2)n1)NCc1ccc2c(c1)OCO2,12.1% (inactive),
Cc1ccc(/C(=C/CN2CCCC2)c2ccccn2)cc1,,inactive and 25.1 µM (active)
COC(=O)c1ccc(NC(=O)c2ccco2)cc1,8.99% (inactive),
COC(=O)C(C(=O)OC)[C@@H]1CCCC(=O)C1,4.23% [at 11.4 µM] (inactive),
COC(=O)c1ccccc1NC(=O)Cn1nc(C(F)(F)F)c2c1CCC2,,25.1 µM (active)
N#Cc1nc(COc2ccc(-c3ccccc3)cc2)oc1NCc1cccnc1,16.9% (inactive),
Fc1ccc2nc(-c3ccccc3)nc(SCc3nnc(-c4ccccc4)o3)c2c1,19.2% (inactive),
N#Cc1nc(-c2ccc(OCc3ccccc3)cc2)oc1NCCCN1CCOCC1,-0.986% (inactive),
CO[C@@H]1COC(=O)[C@H](Cc2ccccc2)NC(=O)C/C=C\[C@@H](C)[C@H](OC)COC(=O)[C@@H](C)NC(=O)C/C=C\[C@H]1C,8.45% [at 11.4 µM] (inactive) and -4.16% [at 11.4 µM] (inactive),
CCN(CC)C(=O)CCC(=O)Nc1ccc(C(=O)OC)cc1,2.85% (inactive),
CCOC(=O)c1cc2sccc2n1Cc1ccc(C#N)cc1,,15.8 µM (active)
COCCNc1nc(-n2nc(C)cc2C)nc2sc3c(c12)CCCC3,,15.8 µM (active)
Cc1ccc(OCc2nc(C#N)c(N3CCCC3)o2)cc1,,20 µM (active)
COc1cccc([C@H](O)Cn2cc(-c3ccc(CON=C(C)C)cc3)nn2)c1,14.1% [at 11.4 µM] (inactive),
CCOC(=O)C(C(=O)OCC)C(C#N)c1ccccc1 (stereo unspecified),14.2% (inactive),
O=C(Nc1ccc2c(c1)OCCO2)c1ccncc1,9.97% (inactive),
COc1ccccc1NC(=O)C1=C(C)Nc2nnnn2C1c1cccc(Br)c1 (stereo unspecified),-0.777% (inactive),
O=C(CNCCO)NC12CC3CC(CC(C3)C1)C2,6.62% (inactive),
CS(=O)(=O)N1CCN(C(=O)c2cc3ccccc3oc2=O)CC1,-3.19% (inactive),
CCCC(=O)Nc1ccccc1N1CCN(C(=O)c2ccccc2)CC1,,15.8 µM (active)
Cc1cc(/C=N/n2cnnc2)c(C)n1-c1cccc(C(=O)O)c1,7.1% (inactive),

SMILES,activation,Potency
CC(C)NC(=O)CCCn1c(=S)[nH]c2cc3c(cc2c1=O)OCO3,8.66% (inactive),
CC(C)C(c1nnnn1CCc1ccccc1)N1CCN(C(=O)c2ccco2)CC1 (stereo unspecified),20.5% (inactive),
N#Cc1ccc(C(c2nnnn2CCc2ccccc2)N2CCCCCC2)cc1 (stereo unspecified),,15.8 µM (active)
CCOC(=O)C1CCN(C(=O)Cn2cc(C#N)c3ccccc32)CC1,-2.07% (inactive),
CC(=O)N1CCC2(CCCN(Cc3ccc(C#N)cc3)C2)CC1,5.48% (inactive),
Cn1c(CNc2nc(-c3ccccc3)cs2)nnc1SCC(=O)c1ccccc1,5.27% (inactive),
COc1ccc(COC(=O)N/N=C2/C[C@@H](O)[C@@H](O)[C@@H]3[C@@H]4C(=O)N([C@@H](C)c5ccccc5)C(=O)[C@H]4CC[C@@H]23)cc1,-0.62% [at 11.4 µM] (inactive),
COC(=O)c1oc2ccc(Br)cc2c1NC(C)=O,10.9% (inactive),
C/C(CCN1CCc2nc(-c3ccccc3)c(-c3ccccc3)cc2C1)=N\O[C@@H](C)c1cn([C@@H]2COC[C@@H]2O)nn1,0.56% [at 11.4 µM] (inactive),
O=S(=O)(c1cccs1)N1CCN(Cc2ccccc2)CC1,8.66% (inactive),
CC1=CC(C)(C)N(C(=O)CSc2nnc(-c3ccccc3)o2)c2ccc(C)cc21,,2 µM (active)
N#CC1=C(SCc2ccccc2)NC(=O)C(C#N)C12CCCC2 (stereo unspecified),,31.6 µM (active)
CC(C)CO/N=C1/C[C@@H](O)[C@@H](O)[C@@H]2[C@@H]3C(=O)N(C[C@@H]4CCCO4)C(=O)[C@H]3CC[C@@H]12,4.27% [at 11.4 µM] (inactive),
COc1ccccc1-c1nc(NCc2cccs2)c2ccccc2n1,,25.1 µM (active)
Cc1ccc(-c2nnn(CC(=O)N(CCO)C(C(=O)NC(C)(C)C)c3ccncc3)n2)cc1 (stereo unspecified),9.77% (inactive),
CO[C@H]1COC(=O)CCC[C@@H](C)[C@H](OC)COC(=O)[C@@H](C)NC(=O)C/C=C\[C@@H]1C,4.76% [at 11.4 µM] (inactive),
Cn1c(=O)c2c(nc(CN3CCOCC3)n2Cc2ccccc2)n(C)c1=O,-0.85% (inactive),
Cc1ccc(C(=O)Nc2nnc(-c3ccncc3)s2)o1,-13.3% (inactive),
Cc1nn(Cc2ccccc2)c(Cl)c1C(=O)OC1CCOC1=O (stereo unspecified),2.04% (inactive),
Cc1cccc2cc(CN(Cc3ccc4c(c3)OCO4)Cc3nnnn3C3CCCC3)c(=O)[nH]c12,,31.6 µM (active)
O=C1CSC(c2cccc(F)c2)N1c1ccccc1F (stereo unspecified),4.72% (inactive),
CC1CN(C(=O)c2ccc3c(c2)OCO3)OC(c2ccccc2)O1 (stereo unspecified),8.54% (inactive),
Cc1ccc(S(=O)(=O)Cn2nnnc2CN2CCN(Cc3ccc4c(c3)OCO4)CC2)cc1,20% (inactive),
O=C(Nc1cccc(F)c1)N1CCC2(CC1)CCN(S(=O)(=O)c1ccccc1)CC2,-5.07% (inactive),

SMILES,activation,Potency
O=C(Nc1cccnc1)c1ccc2c(c1)OCO2,4.06% (inactive),
COc1ccc(CCN2CNc3c(c(=O)n(C)c(=O)n3C)C2)cc1OC,1.78% (inactive),
Fc1ccc(Br)cc1/C=N/n1cnnc1,11% (inactive),
CCCCn1c(CCCNC(=O)CC)nc2ccccc21,14.9% (inactive),
CCC(=O)Oc1cccc(C(=O)Nc2ccc(-c3nnc(-c4ccco4)o3)cc2)c1,1.31% (inactive),
CCC(c1nnnn1Cc1ccco1)N(CCc1ccccc1)Cc1cc2cccc(C)c2[nH]c1=O (stereo unspecified),,12.6 µM (active)
Cc1cc2nc3c(=O)[nH]c(=O)nc-3n(C[C@H](O)[C@H](O)[C@H](O)CO)c2cc1C,35.7% (inactive),
COc1ccc(-c2nn3c(-c4ccccc4)nnc3s2)cc1OC,28.3% (inactive),
Cn1c(=O)n2n(c1=O)[C@H]1[C@H](O)[C@H]3O[C@H]3C(=O)[C@H]1CC2,0.42% [at 11.4 µM] (inactive),
O=C(CN1CCN(c2ccccc2F)CC1)c1ccc2c(c1)OCO2,5.84% (inactive),
COc1ccc(OC)c(C(=O)c2ccc(C(=O)O)cc2)c1,2.61% (inactive),
COc1cccc([C@H]2Oc3ccc(OC)cc3/C(=N\OCC[C@@H]3C=C[C@H](OC(C)=O)[C@H](COC(C)=O)O3)[C@@H]2O)c1,1.81% [at 11.4 µM] (inactive),
COCCCNC(=O)CCc1nc2cccnc2n1Cc1ccc(OC)cc1,-5.11% (inactive),
COc1ccc(CCN(Cc2cc3cccc(C)c3[nH]c2=O)C(=O)N2CCCC2)cc1OC,4.44% (inactive),
O=C(Nc1ccccc1)N[C@H]1C[C@H](C(=O)O)Nc2cc(Cl)cc(Cl)c21,8% (inactive),
CCc1cccc(C)c1NC(=O)CSc1nnc(-c2ccco2)n1N,9.32% (inactive),
c1ccc(CSc2nnc(-c3ccco3)n2Cc2ccccc2)cc1,,15.8 µM (active)
COC(=O)[C@@H]1CC[C@H](C)[C@@H](c2ccc(C)cc2)N1C(=O)c1ccc(/C=N\OC[C@@H](O)COCc2ccco2)cc1,44.4% [at 11.4 µM] (inactive),
CC(C)(C)NC(=O)C(c1ccco1)N(Cc1ccc2c(c1)OCO2)C(=O)Cn1nnc2ccccc21 (stereo unspecified),,15.8 µM (active)
CCOc1ccc(Nc2oc(Cc3ccccc3)nc2C#N)cc1,6.65% (inactive),
CCOC(=O)N/N=C1/C[C@@H](O)[C@@H](O)[C@@H]2[C@@H]3C(=O)N(CC)C(=O)[C@H]3CC[C@H]12,2.56% [at 11.4 µM] (inactive),
O=C(NCc1ccco1)c1cccn2c(=O)c3cc(Br)ccc3nc12,5.6% (inactive),
Cc1nc2c(c(=O)n1Cc1ccco1)c1nc3ccccc3nc1n2Cc1ccccc1,27.8% (inactive),
c1ccc(COc2nsnc2N2CCOCC2)cc1,27.1% (inactive),

SMILES,activation,Potency
CC(C)CN1CCc2nc(-c3ccccc3)c3c(c2C1)COC(C)C3 (stereo unspecified),-2.08% [at 11.4 µM] (inactive),
COCn1c(COc2ccccc2)nc2ccccc21,25.1% [at 11.4 µM] (inactive),
O=C1c2ccccc2C(O)N1Cc1ccccc1Cl (stereo unspecified),3.64% (inactive),
Cc1ccc(-c2nc(CS(=O)CC(=O)N3CCN(c4ncccn4)CC3)c(C)o2)cc1 (stereo unspecified),5.16% (inactive),
Cc1cccc(C)c1NC(=O)CCCSc1nnc(-c2ccco2)n1-c1ccccc1,,20 µM (active)
Cc1cc(C)c2[nH]c(=O)c(C(c3nnnn3Cc3ccc4c(c3)OCO4)N3CCCC3)cc2c1 (stereo unspecified),26.5% (inactive),
CCOC(=O)C1CCN(c2ncnc3c2oc2ccc(Br)cc23)CC1,,25.1 µM (active)
c1ccc(-n2nnnc2N2CCOCC2)cc1,-5.36% (inactive),
COc1ccc(NC(=O)CCNC(=O)Cn2ccc3ccccc3c2=O)c(OC)c1,-3.68% (inactive),
O=C(NCc1ccco1)c1nc(-c2ccccc2)n(-c2ccccc2)n1,22.4% (inactive),
CCCOc1ccc2c3c(c(=O)oc2c1OCCC)CCC3,,3.16 µM (active)
CO[C@H]1COC(=O)[C@@H](C)NC(=O)C/C=C\[C@@H](C)[C@H](OC)COC(=O)C/C=C\[C@@H]1C,2.45% [at 11.4 µM] (inactive),
COc1ccc2[nH]c(=O)c(CN(Cc3nnnn3CCc3ccccc3)CC3CCCO3)cc2c1 (stereo unspecified),11.3% (inactive),
COc1ccc(C2C(C#N)=C(N)Oc3n[nH]c(C)c32)cc1CN1CCN(c2ccc(F)cc2)CC1 (stereo unspecified),,inactive
CCOc1cc(/C=N/O)cc(Br)c1OC,15% [at 11.4 µM] (inactive),
CC(C)N(C(=O)COC(=O)c1ccccc1C(=O)N1CCN(c2ccc(F)cc2)CC1)C(C)C,7.82% (inactive),
Cc1ccc(N2CCN(c3ccc(C)cc3)C2c2ccccn2)cc1,-3.82% (inactive),
Oc1ccc2ccccc2c1C=NCc1c(O)ccc2ccccc12,1.97% [at 11.4 µM] (inactive),
CC(C)CC1(C(=O)NCc2ccccn2)C=CCN1C(=O)c1ccccc1 (stereo unspecified),,25.1 µM (active)
CC(C)[C@H](NC(=O)Nc1ccc(S(N)(=O)=O)cc1)C(=O)O,3.41% (inactive),
O=C(c1cc(C(F)(F)F)cc(C(F)(F)F)c1)N1CCC[C@@]2(CCN(c3ccccn3)C2)C1,,15.8 µM (active)
Cc1ccc(N2CCN(S(=O)(=O)c3ccc(F)cc3)CC2)c(C)c1,12.7% (inactive),
CC(=O)c1nc(N2C(=O)C3CC=C(C)CC3C2=O)sc1C (stereo unspecified),1.5% (inactive),
O=C(Nc1nnc(CCc2ccccc2)s1)C1CCCO1 (stereo unspecified),-1.9% (inactive),
